An excerpt weighted towards active compounds, which were near 11% of everything screened.
Pf growth 48h – Primary qHTS for delayed death inhibitors of the malarial parasite plastid, 48 hour incubation; P. falciparum luciferase growth in erythrocytes, 48 h; Potency, µM (doses to about 28.7 µM), for the others: at the top dose activity change, negative = inhibition, usual class: inhibitors; 5.9% of 310,000 active; AID 504832, 2011
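First compound was added to culture medium, then infected red cells at 0.1% parasitemia and 2% hematocrit (final). After incubation at 37 C under 5% CO2, luciferase detection reagent was dispensed and light output recorded.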
Pf growth 96h – Primary qHTS for delayed death inhibitors of the malarial parasite plastid, 96 hour incubation. P. falciparum luciferase reporter growth, 96 h. Potency, µM (top dose mostly 28.7 µM), for inactives: at the highest dose activity change, negative = inhibition, usual class: inhibitors. 6.9% of 320,000 active. AID 504834, 2011
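P. falciparum expressing integrated firefly luciferase grown in erythrocytes (2% hematocrit, 0.05% parasitemia final) with compounds for 96 hours at 37 C, 5% CO2. Growth inhibition read as loss of luminescence after adding luciferase detection reagent.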
AMA1-RON2 inh – qHTS for Inhibitors of AMA1-RON; Towards Development of Antimalarial Drug Lead: Primary Screen; AlphaScreen AMA1-biotinylated RON2 peptide binding; Potency, µM (doses to about 58.2 µM), for inactives: at the top dose activity change, negative = inhibition, most hits filed as inhibitors; 0.2% of 360,000 active;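 further: 0% = vehicle wells and -100% = peptide control; nearly all actives have a fitted effect of over 45% in size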
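AMA1 (3D7) with his tag at 25 nM final met compounds first, then biotinylated RON2 peptide at 25 nM; detection used donor plus acceptor beads, 10 µg/mL apiece, read by AlphaScreen after 30 min at room temperature.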
HCV inh – qHTS Assay for Inhibitors of Hepatitis C Virus (HCV); Huh7.5.1 HCVcc-Cre infection, luciferase reporter, 44 h; Potency, µM (titrated, usually from 41.8 µM), without a hit: at the highest dose activity change, negative = inhibition, actives largely listed as inhibitors; 3.4% of 340,000 active
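Compounds are dispensed onto cells plated 4 h earlier at 1,000 per well, with HCVcc-Cre virus (about 0.5 moi) added next. Following 44 h of culture, luminescent signal is measured for 15 sec after 15 min with substrate at room temperature.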
Starred values were filed as active, the others as inactive; ? = inconclusive; / = not tested or not shown. The call rests on the fitted dose curve; in most records, active means well fitted curve in the direction sought with a large enough effect; inconclusive means small, poorly fitted or top-dose-only effect, or another doubt; inactive means no such curve, though single readings can be large; an effect the other way counts as inactive or inconclusive. Unless noted, on the % scale 0 is the no-effect control and ±100 the full control effect; potency means the concentration at half of the fitted maximal effect.

SMILES	Pf growth 48h	Pf growth 96h	AMA1-RON2 inh	HCV inh
Cc1ccc(NC(=S)NNc2ncc(C(F)(F)F)cc2Cl)c(C)c1	/	?	95.5%	?
CN(C(=O)c1ccc(NC(=O)Cc2cccc(NC(=O)C3CCCN(C(=O)C4CCC4)C3)c2)cc1)C1CC1 (stereo not given)	/	/	4.9%	?
Cc1cc2c(cc1C)NC(C)CC(=O)N2 (stereo not given)	/	/	-8.1%	6.0%
C=CCOC(=O)C1=C(C)OC(N)=C(C#N)C1c1ccccc1F (stereo not given)	/	/	-1.5%	1.6%
c1ccc(CN2c3ccccc3-c3nc4ccccc4n3C2c2ccccn2)cc1 (stereo not given)	7.38µM*	4.15µM*	-8.1%	1.1%
Cc1ccc(S(=O)(=O)NCC(=O)OC(C)C(=O)NC(=O)NC2CCCCC2)cc1C (stereo not given)	-15.8%	-2.0%	1.9%	6.0%
O=[N+]([O-])c1ccc2c(c1)C(N1CCOCC1)/C(=C/COc1ccc(Cl)cc1Cl)O2 (stereo not given)	11.7µM*	?	-19.2%	?
COc1cc(NC(=O)CN2CCN(S(=O)(=O)c3ccc(C(C)C)cc3)CC2)cc(OC)c1	?	31.0%	-16.0%	13.7%
COc1ccc(C(=O)OCC(=O)NC(=O)NC2CCCC2)c(OC)c1	11.7µM*	23.6%	0.8%	-8.0%
Cc1cnc(C(=O)OCC(=O)NCc2ccc(Cl)cc2)cn1	/	/	8.5%	15.6%
COc1ccc([N+](=O)[O-])cc1NCc1ccccc1	17.6%	3.29µM*	12.0%	6.31µM*
CC(=O)c1sc(NC(=O)C2CCN(c3ncnc4sc(C)c(C)c34)CC2)nc1-c1ccccc1	9.28µM*	?	-22.3%	?
COc1cccc(N(C(=O)c2csnn2)C(C(=O)NC2CCCC2)c2ccccc2)c1 (stereo not given)	?	28.0%	7.1%	?
CCOC(=O)c1sc(=S)n(-c2ccc(Cl)cc2)c1SC	?	0.928µM*	-16.6%	0.6%
COc1ccc(/C=N\N2CCN(Cc3ccccc3Cl)CC2)cc1	-2.5%	275.3%	15.1%	7.0%
CCN(CC)S(=O)(=O)c1ccc(Cl)c(C(=O)NCC2CCCO2)c1 (stereo not given)	-5.1%	10.4µM*	3.5%	18.4%
O=C(NNC(=O)c1ccccc1OCc1ccc(F)cc1)c1ccccc1O	?	8.28µM*	10.9%	6.31µM*
COCCNC(=S)N(CCc1c(C)[nH]c2ccc(Cl)cc12)Cc1cccs1	?	?	?	7.08µM*
O=C(Nc1cc(S(=O)(=O)N2CCOCC2)ccc1N1CCOCC1)c1ccccc1[N+](=O)[O-]	/	/	8.8%	14.2%
O=C(O)c1cccc2c1C(=O)c1ccccc1-2	-1.3%	4.7%	0.3%	21.4%
Cc1cc(C(=O)CSc2nc3ccccc3c(=O)[nH]2)c(C)n1CC1CCCO1 (stereo not given)	26.8%	23.3%	-2.7%	11.2µM*
Cc1c(Cl)ccc2c(C(=O)NC(C)c3ccncc3)cc(-c3ccncc3)nc12 (stereo not given)	4.15µM*	-2.0%	/	/
CCCC(=O)Nc1ccc2c(c1)c1ccccc1n2CC	3.1%	95.2%	5.5%	?
CN(C)CCNC(NC(=O)c1cccs1)C(Cl)(Cl)Cl (stereo not given)	-3.5%	?	8.3%	1.9%
O=C(Nc1ccc(F)cc1)Nc1cccnc1	19.9%	31.5%	-8.6%	9.2%
SMILES	Pf growth 48h	Pf growth 96h	AMA1-RON2 inh	HCV inh
COCCNC(=O)c1nn2c(C(F)(F)F)cc(-c3ccccc3)nc2c1Cl	81.4%	5.4%	12.4%	-5.0%
COc1ccc(/C=C\C(=O)c2c(O)ccc3c(C)cc(=O)oc23)cc1OC	9.28µM*	/	-18.0%	10µM*
CCN1C(=O)[C@H]2[C@@H](c3ccc(-c4ccc(C(C)=O)cc4)cc3)N3CCC[C@@]3(C(=O)OC)[C@H]2C1=O	?	?	-11.7%	?
CC(=O)n1c(C=Nc2ccc(Cl)cc2)c(O)c2ccccc21	1.47µM*	?	10.6%	?
COc1ccc(C)cc1S(=O)(=O)N1CCCC(C(=O)N2CCN(c3ccccc3F)CC2)C1 (stereo not given)	10.4µM*	?	-17.8%	?
S=C(NCc1ccc2c(c1)OCO2)NC1CC1	10.3%	-1.2%	-8.7%	4.3%
Cn1c(COc2ccccc2)nnc1SCC(=O)Nc1ccc(N2CCOCC2)c(Cl)c1	?	4.15µM*	-2.6%	-28.6%
COc1ccc(N2CS(=O)CC2=O)cc1 (stereo not given)	8.1%	34.1%	0.6%	-5.9%

Source: PubChem BioAssay (National Center for Advancing Translational Sciences (NCATS))
